Laboratory results from the supplement of paper PMC10849652.
The full data set covers some 7,900 targets. This sample favours those with a hit. About 0.6% of all pairs of compound and target were hits.

What was measured:
Experiment in all cases: log2 fold change, soluble protein after heating vs DMSO (PISA); higher = thermal stabilisation; K562 cells, 10 uM, 30 min; active = over 0.2 and 3.5 SD of the protein, either way, in both replicates (recomputed)
[1] = compound: NC(=O)Nc1cc(-c2cccc(F)c2)sc1C(=O)N[C@H]1CCCNC1
Method in brief: (§1)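 Soluble protein was quantified by TMTpro 16plex LC-MS/MS after channel sums were equalised. It was obtained as the supernatant after 21,000xg for 90 min from pooled aliquots of K562 cells (2×10^6 cells/mL, 10 μM compound, 30 min) heated for 3 min across 48°C-58°C and extracted in PBS with 0.5% NP-40 at 4°C. Thermal stability values are relative to control samples and come from duplicates. They are given as log2 fold changes.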

[2] = compound: NC(=O)c1cnc(N[C@@H]2CCCC[C@@H]2N)nc1Nc1cccc(-n2nccn2)c1
Method in brief: as §1

[3] = compound: NC1(c2ccc(-c3nc4ccn5c(=O)[nH]nc5c4cc3-c3ccccc3)cc2)CCC1
Method in brief: as §1

[4] = compound: NCC(=O)Nc1ccc(-n2nc(C(F)(F)F)cc2-c2ccc3c(ccc4ccccc43)c2)cc1
Method in brief: as §1

[5] = compound: Nc1ccccc1NC(=O)c1ccc(CNC(=O)OCc2cccnc2)cc1 [entinostat]
Method in brief: as §1

[6] = compound: O=C(CCCCCCC(=O)Nc1ccccc1)NO [vorinostat]
Method in brief: as §1

[7] = compound: O=C(CCCCCCNC(=O)c1cnc(N(c2ccccc2)c2ccccc2Cl)nc1)NO [citarinostat]
Method in brief: as §1

[8] = compound: O=C(O)c1ccc2c(c1)nc(Nc1cccc(Cl)c1)c1ccncc12 [silmitasertib]
Method in brief: as §1

[9] = compound: c1cc(OCCN2CCCCC2)cc(-c2n[nH]c3ccc(-c4nnc[nH]4)cc23)c1
Method in brief: as §1

[10] = compound: c1cn2cc(-c3ccc4cn[nH]c4c3)nc(Nc3ccc(N4CCOCC4)cc3)c2n1 [entospletinib]
Method in brief: as §1

[11] = compound: O=C1NC(=O)C(c2cnc3ccccn23)=C1c1cn2c3c(cc(F)cc13)CN(C(=O)N1CCCCC1)CC2
Method in brief: as §1

Measured: log2 fold change

RUFY3 isoform 3 (UniProt Q7L099)
inactive: [1] -0.032 | [2] -0.022 | [3] -0.05 | [4] -0.014 | [5] 0.143 | [6] 0.071 | [7] 0.089 | [8] 0.1 | [9] 0.013 | [10] -0.046

SIK3 (UniProt H0Y4E8)
inactive: [1] -0.022 | [2] 0.08 | [3] -0.22 | [4] -0.038 | [5] -0.075 | [6] -0.053 | [7] -0.053 | [8] 0.054 | [9] -0.098 | [10] 0.021

RUNX1 isoform 8 (UniProt Q01196)
inactive: [1] -0.027 | [2] 0.03 | [3] -0.092 | [4] 0.187 | [5] -0.16 | [6] 0.321 | [7] -0.249 | [8] 0.119 | [11] 0.082 | [9] 0.051 | [10] 0.116

SEPTIN5 (UniProt G3XAH0)
inactive: [1] 0.008 | [2] 0.004 | [3] -0.142 | [4] 0.016 | [5] -0.031 | [6] 0.16 | [8] -0.023 | [11] -0.028

SDHAF2 (UniProt Q9NX18)
inactive: [1] -0.005 | [2] 0.156 | [3] -0.089 | [4] -0.007 | [5] -0.04 | [6] -0.156 | [7] -0.026 | [8] -0.007 | [11] -0.101 | [9] -0.015 | [10] 0.001

SAP30 (UniProt O75446)
Sequence of UniProt O75446 (O75446 whole entry, looked up): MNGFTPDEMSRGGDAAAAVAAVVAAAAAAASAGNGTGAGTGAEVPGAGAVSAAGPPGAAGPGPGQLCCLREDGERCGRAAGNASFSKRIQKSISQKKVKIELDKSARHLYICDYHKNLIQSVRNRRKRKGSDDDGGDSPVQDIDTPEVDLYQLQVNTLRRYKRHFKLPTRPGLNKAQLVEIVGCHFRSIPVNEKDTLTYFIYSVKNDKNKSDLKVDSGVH
inactive: [1] 0.043 | [2] 0.032 | [3] 0.044 | [4] 0.287 | [5] 0.165 | [6] 0.307 | [8] 0.106 | [11] 0.047

RAD50, A0A494C0Y7
inactive: [1] -0.032 | [2] -0.159 | [3] -0.28 | [4] -0.175 | [5] -0.103 | [6] -0.086 | [7] 0.095 | [8] 0.103 | [9] -0.279 | [10] -0.108

RAB33B (UniProt Q9H082)
Sequence of UniProt Q9H082 (Q9H082 whole entry, looked up): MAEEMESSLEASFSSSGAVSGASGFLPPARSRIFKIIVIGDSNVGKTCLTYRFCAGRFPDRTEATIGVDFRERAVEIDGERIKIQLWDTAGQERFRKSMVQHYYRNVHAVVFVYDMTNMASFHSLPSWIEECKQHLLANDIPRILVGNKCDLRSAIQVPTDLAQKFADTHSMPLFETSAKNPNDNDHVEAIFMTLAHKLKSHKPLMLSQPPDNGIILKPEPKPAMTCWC
inactive: [1] -0.032 | [2] 0.014 | [3] 0.037 | [4] -0.019 | [5] -0.035 | [6] -0.021 | [7] -0.016 | [8] -0.014 | [11] -0.048 | [9] -0.032 | [10] -0.018

SLC12A5 (UniProt Q9H2X9)
Sequence of UniProt Q9H2X9 (Q9H2X9 whole entry, looked up): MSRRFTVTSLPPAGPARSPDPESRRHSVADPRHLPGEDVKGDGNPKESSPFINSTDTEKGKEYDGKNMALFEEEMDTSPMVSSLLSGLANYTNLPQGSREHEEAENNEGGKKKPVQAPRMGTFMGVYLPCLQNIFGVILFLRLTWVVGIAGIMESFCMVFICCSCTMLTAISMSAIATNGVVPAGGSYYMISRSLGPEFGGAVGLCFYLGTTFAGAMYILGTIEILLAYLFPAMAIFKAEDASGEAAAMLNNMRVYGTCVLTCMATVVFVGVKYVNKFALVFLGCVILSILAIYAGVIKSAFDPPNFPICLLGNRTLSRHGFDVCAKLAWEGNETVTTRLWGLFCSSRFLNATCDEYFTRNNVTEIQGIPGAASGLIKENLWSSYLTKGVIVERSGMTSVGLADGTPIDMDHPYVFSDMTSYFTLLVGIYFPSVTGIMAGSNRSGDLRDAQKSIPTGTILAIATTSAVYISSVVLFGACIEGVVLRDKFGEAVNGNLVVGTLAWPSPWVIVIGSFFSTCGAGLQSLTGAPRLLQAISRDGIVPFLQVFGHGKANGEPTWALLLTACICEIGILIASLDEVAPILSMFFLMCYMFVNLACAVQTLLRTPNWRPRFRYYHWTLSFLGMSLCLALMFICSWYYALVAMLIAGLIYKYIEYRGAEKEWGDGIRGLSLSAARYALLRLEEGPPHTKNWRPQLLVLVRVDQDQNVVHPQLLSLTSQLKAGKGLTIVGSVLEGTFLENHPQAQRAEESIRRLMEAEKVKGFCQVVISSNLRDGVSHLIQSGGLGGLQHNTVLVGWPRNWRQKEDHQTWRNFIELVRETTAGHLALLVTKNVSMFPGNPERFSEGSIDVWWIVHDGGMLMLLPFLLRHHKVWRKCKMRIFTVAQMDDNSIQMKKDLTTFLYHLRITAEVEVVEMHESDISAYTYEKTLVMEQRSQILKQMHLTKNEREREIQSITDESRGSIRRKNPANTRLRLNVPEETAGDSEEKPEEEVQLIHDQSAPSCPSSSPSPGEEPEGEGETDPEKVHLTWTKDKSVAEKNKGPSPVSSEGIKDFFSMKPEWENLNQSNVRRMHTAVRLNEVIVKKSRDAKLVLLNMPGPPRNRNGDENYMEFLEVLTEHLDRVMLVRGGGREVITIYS
inactive: [1] -0.111 | [2] -0.077 | [3] -0.064 | [4] -0.043 | [5] -0.05 | [7] 0.129 | [8] 0.05 | [11] -0.032 | [9] -0.062 | [10] -0.081

RPTOR (UniProt Q8N122)
inactive: [1] -0.026 | [2] -0.139 | [4] -0.021 | [5] 0.009 | [6] 0.007 | [7] 0.056 | [8] 0.085 | [11] -0.025 | [9] -0.008 | [10] -0.048
active: [3] -0.243

RFC3 (UniProt P40938)
Sequence of UniProt P40938 (P40938 whole entry, looked up): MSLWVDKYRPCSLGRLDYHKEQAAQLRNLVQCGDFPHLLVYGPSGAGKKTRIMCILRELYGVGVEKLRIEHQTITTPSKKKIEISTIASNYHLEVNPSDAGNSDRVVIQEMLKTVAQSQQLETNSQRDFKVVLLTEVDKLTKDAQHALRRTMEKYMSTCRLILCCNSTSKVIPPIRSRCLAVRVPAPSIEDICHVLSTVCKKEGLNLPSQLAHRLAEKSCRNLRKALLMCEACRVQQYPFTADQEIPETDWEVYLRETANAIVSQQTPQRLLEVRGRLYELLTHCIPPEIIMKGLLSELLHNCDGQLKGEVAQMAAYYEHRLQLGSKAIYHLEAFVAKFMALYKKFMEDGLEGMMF
inactive: [1] -0.001 | [2] -0.039 | [3] -0.078 | [4] -0.023 | [5] -0.028 | [6] 0.028 | [7] 0.077 | [8] -0.006 | [11] -0.039 | [9] -0.013 | [10] -0.037

RABGGTA (UniProt Q92696)
inactive: [1] 0.034 | [2] -0.008 | [4] 0.051 | [5] -0.05 | [6] 0.005 | [7] 0.038 | [8] 0.008 | [11] 0.003 | [9] 0.027 | [10] -0.013
active: [3] -0.257

RPS4X (UniProt P62701)
inactive: [1] 0.088 | [2] 0.095 | [3] 0.216 | [4] 0.088 | [5] -0.048 | [6] 0.005 | [7] -0.104 | [8] 0.014 | [11] 0.126 | [9] -0.204 | [10] 0.082

SEC23IP (UniProt Q9Y6Y8)
Sequence of UniProt Q9Y6Y8 (Q9Y6Y8 whole entry, looked up): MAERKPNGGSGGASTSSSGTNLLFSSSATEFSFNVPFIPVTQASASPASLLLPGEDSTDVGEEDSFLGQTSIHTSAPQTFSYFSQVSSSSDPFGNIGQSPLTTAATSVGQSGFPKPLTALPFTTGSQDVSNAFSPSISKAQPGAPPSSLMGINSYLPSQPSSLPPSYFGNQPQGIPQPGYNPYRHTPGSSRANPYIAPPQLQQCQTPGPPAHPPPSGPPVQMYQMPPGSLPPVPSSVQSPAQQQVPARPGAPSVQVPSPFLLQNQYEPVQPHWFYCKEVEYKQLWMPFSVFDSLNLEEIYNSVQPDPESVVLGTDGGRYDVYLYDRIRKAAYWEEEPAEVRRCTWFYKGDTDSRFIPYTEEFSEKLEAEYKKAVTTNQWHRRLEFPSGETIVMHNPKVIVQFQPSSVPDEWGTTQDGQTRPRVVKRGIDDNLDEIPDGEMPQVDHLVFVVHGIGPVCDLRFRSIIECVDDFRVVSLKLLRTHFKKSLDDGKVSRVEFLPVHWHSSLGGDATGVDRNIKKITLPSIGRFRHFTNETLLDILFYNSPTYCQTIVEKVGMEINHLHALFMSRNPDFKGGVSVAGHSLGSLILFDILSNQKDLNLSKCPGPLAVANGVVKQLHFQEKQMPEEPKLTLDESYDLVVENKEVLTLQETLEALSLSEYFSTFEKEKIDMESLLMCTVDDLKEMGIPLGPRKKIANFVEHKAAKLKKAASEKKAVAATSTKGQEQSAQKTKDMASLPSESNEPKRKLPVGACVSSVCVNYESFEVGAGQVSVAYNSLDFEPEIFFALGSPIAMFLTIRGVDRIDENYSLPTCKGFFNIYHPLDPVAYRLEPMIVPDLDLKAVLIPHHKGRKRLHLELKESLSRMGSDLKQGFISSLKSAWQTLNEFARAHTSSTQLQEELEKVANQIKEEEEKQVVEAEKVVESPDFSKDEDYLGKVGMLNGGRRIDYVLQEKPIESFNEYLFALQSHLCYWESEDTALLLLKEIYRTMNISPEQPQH
inactive: [1] -0.049 | [2] -0.152 | [3] -0.221 | [4] -0.033 | [5] 0.049 | [6] 0.065 | [7] 0.055 | [8] -0.03 | [11] -0.058 | [9] -0.063 | [10] -0.06

RBBP6 (UniProt Q7Z6E9)
inactive: [1] 0.028 | [2] -0.107 | [3] 0.089 | [4] -0.017 | [5] -0.011 | [6] 0.081 | [7] 0.099 | [8] 0.207 | [11] 0.112 | [9] -0.013 | [10] 0.077

RHEB (UniProt Q15382)
inactive: [1] -0.042 | [2] -0.014 | [3] -0.058 | [4] -0.029 | [5] -0.012 | [6] 0.002 | [7] 0.022 | [8] -0.033 | [11] -0.038 | [9] -0.025 | [10] -0.073

RETSAT (UniProt Q6NUM9)
inactive: [1] -0.058 | [2] -0.05 | [3] -0.028 | [4] -0.019 | [5] 0.129 | [6] -0.048 | [7] 0.028 | [8] -0.014 | [11] 0.026 | [9] -0.047 | [10] -0.006

SAAL1 (UniProt Q96ER3)
inactive: [1] -0.091 | [2] 0.031 | [3] -0.207 | [4] -0.058 | [5] 0.04 | [6] 0.006 | [7] 0.011 | [8] 0.119 | [11] -0.04 | [9] -0.013 | [10] 0.093

SLC12A9 (UniProt Q9BXP2)
active: [3] -0.313
inactive: [1] 0.05 | [2] -0.142 | [4] -0.03 | [5] 0.021 | [6] 0.027 | [7] 0.035 | [8] 0.017 | [11] -0.081 | [9] -0.062 | [10] -0.021

SLC19A1 (UniProt P41440)
inactive: [1] 0.1 | [2] 0.157 | [3] 0.036 | [4] 0.007 | [5] -0.017 | [6] 0.057 | [7] 0.02 | [8] -0.013 | [11] 0.207 | [9] -0.033 | [10] -0.121

RCOR3 isoform 3 (UniProt Q9P2K3)
inactive: [1] 0.019 | [2] -0.067 | [3] -0.129 | [4] -0.177 | [5] 0.1 | [6] 0.127 | [7] 0.115 | [8] -0.043 | [9] -0.075 | [10] -0.088

RBM48 isoform 2 (UniProt Q5RL73)
inactive: [1] -0.334 | [2] -0.008 | [5] 0.262 | [6] 0.005 | [11] 0.029

RPAIN isoform 8 (UniProt Q86UA6)
Sequence of UniProt Q86UA6 (Q86UA6 whole entry, looked up): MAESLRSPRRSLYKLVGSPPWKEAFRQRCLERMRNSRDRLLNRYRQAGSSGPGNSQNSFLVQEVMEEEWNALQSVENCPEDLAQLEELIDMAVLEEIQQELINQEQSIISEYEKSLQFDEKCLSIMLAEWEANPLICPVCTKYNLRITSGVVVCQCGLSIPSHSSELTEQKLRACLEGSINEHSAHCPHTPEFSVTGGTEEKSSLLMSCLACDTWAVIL
inactive: [1] -0.017 | [2] -0.044 | [4] -0.093 | [5] 0.014 | [11] -0.012

RNF185 (UniProt Q96GF1)
inactive: [2] -0.022 | [3] -0.072 | [4] -0.139 | [6] -0.28 | [7] -0.135 | [8] 0.001 | [9] 0.072 | [10] 0.128

SAFB2 (UniProt K7EQU4)
inactive: [11] 0.007

RPS3A (UniProt D6R9B6)
inactive: [1] -0.41 | [2] -0.391 | [5] -0.234

RBMY1E (UniProt A6NEQ0)
inactive: [3] -0.246 | [6] 0.07 | [7] 0.063 | [8] -0.156 | [9] -0.081 | [10] -0.057

S100A10 (UniProt P60903)
inactive: [1] 0.3 | [2] 0.283 | [5] 0.189 | [6] -0.023 | [7] 0.333 | [10] -0.102
active: [9] 0.792

RAB3IL1 (UniProt E9PK89)
inactive: [1] 0.062 | [2] 0.11 | [4] 0.018 | [5] -0.023 | [6] 0.112 | [7] 0.049 | [11] -0.234 | [9] 0.016 | [10] -0.039

SDHAF4 (UniProt Q5VUM1)
Sequence of UniProt Q5VUM1 (Q5VUM1 whole entry, looked up): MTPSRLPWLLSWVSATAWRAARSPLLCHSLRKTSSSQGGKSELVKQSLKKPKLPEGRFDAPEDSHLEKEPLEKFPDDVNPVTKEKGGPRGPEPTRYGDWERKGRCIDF
inactive: [1] -0.016 | [2] 0.07 | [3] -0.111 | [5] -0.021 | [7] 0.076 | [8] 0.04 | [11] 0.005 | [9] 0.108 | [10] -0.018

RAB3D (UniProt O95716)
Sequence of UniProt O95716 (O95716 whole entry, looked up): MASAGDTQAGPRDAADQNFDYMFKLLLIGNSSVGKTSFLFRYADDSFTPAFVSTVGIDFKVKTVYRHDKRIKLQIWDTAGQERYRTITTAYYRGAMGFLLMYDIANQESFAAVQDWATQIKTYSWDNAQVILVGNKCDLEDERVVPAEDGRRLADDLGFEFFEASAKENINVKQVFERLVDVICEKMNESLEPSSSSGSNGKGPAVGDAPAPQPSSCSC
inactive: [2] 0.113 | [3] 0.032 | [4] -0.007 | [6] -0.126 | [7] 0.055 | [8] 0.027 | [9] 0.051 | [10] 0.004

SCLT1 (UniProt Q96NL6)
Sequence of UniProt Q96NL6 (Q96NL6 whole entry, looked up): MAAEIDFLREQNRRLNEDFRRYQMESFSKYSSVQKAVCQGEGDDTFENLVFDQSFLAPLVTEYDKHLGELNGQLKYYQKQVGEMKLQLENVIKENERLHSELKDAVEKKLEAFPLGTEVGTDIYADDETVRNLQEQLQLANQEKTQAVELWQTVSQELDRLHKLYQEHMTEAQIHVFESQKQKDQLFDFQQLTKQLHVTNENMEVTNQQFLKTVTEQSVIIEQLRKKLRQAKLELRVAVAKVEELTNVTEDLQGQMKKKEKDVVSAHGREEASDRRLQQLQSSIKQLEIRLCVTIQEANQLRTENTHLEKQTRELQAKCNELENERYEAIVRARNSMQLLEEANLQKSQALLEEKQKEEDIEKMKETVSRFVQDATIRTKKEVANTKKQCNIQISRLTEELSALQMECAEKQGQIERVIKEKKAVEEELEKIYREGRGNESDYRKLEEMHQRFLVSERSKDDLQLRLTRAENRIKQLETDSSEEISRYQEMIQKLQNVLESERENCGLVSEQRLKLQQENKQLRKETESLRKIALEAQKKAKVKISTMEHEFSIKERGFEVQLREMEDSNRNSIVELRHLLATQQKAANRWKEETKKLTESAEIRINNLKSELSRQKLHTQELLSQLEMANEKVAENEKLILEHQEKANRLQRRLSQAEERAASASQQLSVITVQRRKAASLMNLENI
inactive: [1] -0.007 | [3] -0.057 | [4] -0.077 | [5] -0.023 | [6] 0.064 | [8] -0.01

RABGAP1L isoform 5 (UniProt Q5R372)
inactive: [1] -0.246 | [2] -0.094 | [3] -0.021 | [5] -0.051 | [8] 0.106
active: [11] -0.315
